Shown are actives, neighbours in structure and some others; about 3.5% of the full set was active somewhere.
MITF inh = blocks human microphthalmia-associated transcription factor | AlphaScreen MITF homodimerization, bead proximity signal | 650,000 compounds, 0.91% hits | inhibition, % at 2.6 µM | AID 1259374 | O75030; in the data active means inhibition above about 50%
FBW7 activator = human FBW7 E3 ligase activation, primary screen. AlphaScreen FBW7–phospho-cyclin E peptide binding, activator screen. Q969H0. 650,000 compounds, 0.13% hits. normalized activity (activation), % at 26.1 µM; in the data active means normalized activity above about 1.9%;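 further: purified mutant Fbw7 with reduced substrate affinity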
Target sequence (Q969H0 whole entry, looked up): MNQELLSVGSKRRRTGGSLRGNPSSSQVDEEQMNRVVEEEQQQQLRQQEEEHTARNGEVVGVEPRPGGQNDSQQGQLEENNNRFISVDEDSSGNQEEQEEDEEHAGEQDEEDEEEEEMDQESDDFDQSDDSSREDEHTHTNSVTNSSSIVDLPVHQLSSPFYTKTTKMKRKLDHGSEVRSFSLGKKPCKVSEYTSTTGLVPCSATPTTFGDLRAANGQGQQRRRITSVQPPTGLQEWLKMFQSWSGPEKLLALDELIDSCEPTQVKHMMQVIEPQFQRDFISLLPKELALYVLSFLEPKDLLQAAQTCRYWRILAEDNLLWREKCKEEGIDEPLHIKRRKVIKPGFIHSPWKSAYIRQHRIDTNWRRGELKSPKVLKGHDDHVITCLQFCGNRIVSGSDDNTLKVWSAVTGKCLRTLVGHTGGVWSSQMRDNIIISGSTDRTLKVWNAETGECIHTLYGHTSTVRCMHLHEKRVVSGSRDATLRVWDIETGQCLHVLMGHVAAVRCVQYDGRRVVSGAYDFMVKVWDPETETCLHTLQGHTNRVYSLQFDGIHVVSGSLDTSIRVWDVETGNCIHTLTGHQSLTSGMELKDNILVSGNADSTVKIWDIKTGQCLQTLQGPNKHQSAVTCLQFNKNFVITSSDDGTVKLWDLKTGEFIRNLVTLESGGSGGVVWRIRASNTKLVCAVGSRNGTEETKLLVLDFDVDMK
TEAD-YAP inh = TEAD-YAP interaction inhibition | 640,000 compounds, 1.4% hits | inhibition, % at 9.12 µM | HEK-TIYL cells, TEAD-Gal4/YAP UAS-luciferase luminescence; in the data active means inhibition above about 32%
GPR151 ag = activators of human GPR151. Q8TDV0. PathHunter beta-arrestin GPR151 cells, luminescence. activation, % at 11.2 µM. 650,000 compounds, 1% hits. AID 1508602; in the data active means activation above about 4.9%
Numbers stand for hits.

How did COC(=O)c1nnn(CC(=O)Nc2ccc(Br)cc2)c1C(=O)OC do in these assays?
MITF inh: inactive; FBW7 activator: inactive; TEAD-YAP inh: inactive; GPR151 ag: inactive

Results for COc1cccc(/C=N/NC(=O)C2COc3ccccc3O2)c1O (stereo not given) ?
MITF inh: 68.8; FBW7 activator: inactive; TEAD-YAP inh: inactive; GPR151 ag: inactive

How did COc1cccc(CNC(=O)c2cc3c(C)nc4ccccc4c3o2)c1 do in these assays?
MITF inh: inactive; FBW7 activator: inactive; TEAD-YAP inh: inactive; GPR151 ag: inactive

Results for O=S(=O)(NCc1csc(-c2cccs2)n1)c1ccc(-c2ccccn2)s1 ?
MITF inh: inactive; FBW7 activator: 2.1; TEAD-YAP inh: inactive; GPR151 ag: inactive

What do the screens show for `COc1cc(C(=O)NN=C2CCCCCC2)cc(OC)c1OC`?
MITF inh: inactive; FBW7 activator: inactive; TEAD-YAP inh: 60; GPR151 ag: inactive

How did COc1ccccc1-n1c(C)cc(/C=C2\C(=N)N3N=CSC3=NC2=O)c1C do in these assays?
MITF inh: inactive; FBW7 activator: inactive; TEAD-YAP inh: 75; GPR151 ag: inactive

What do the screens show for `N#CC1=C(SCC(=O)Nc2ccc(Cl)c(Cl)c2)NC(=O)CC1c1ccccc1` (stereo not given)?
MITF inh: inactive; FBW7 activator: inactive; TEAD-YAP inh: 66; GPR151 ag: inactive

What do the screens show for `O=C1CCCN1CCCNc1nc(-c2ccc(N3CCOCC3)nc2)nc2c1ncn2CCN1CCCC1=O`?
MITF inh: inactive; FBW7 activator: inactive; TEAD-YAP inh: inactive; GPR151 ag: inactive

How did COc1ccc(Br)cc1C1C(C#N)=C(N)Oc2cc3c(cc21)OCO3 (stereo not given) do in these assays?
MITF inh: inactive; FBW7 activator: inactive; TEAD-YAP inh: 47.4; GPR151 ag: inactive

Results for COc1cc(/C=N/NC(=O)c2cc(OC)c(OC)c(OC)c2)ccc1O ?
MITF inh: inactive; FBW7 activator: inactive; TEAD-YAP inh: 56; GPR151 ag: inactive

Results for N#CC1=C(N)Oc2c(ccc3ccccc23)C1c1cccc([N+](=O)[O-])c1 (stereo not given) ?
MITF inh: inactive; FBW7 activator: inactive; TEAD-YAP inh: 66; GPR151 ag: inactive

Results for O=[N+]([O-])c1ccc(NC(=S)NC2CCN(Cc3ccccc3)CC2)cc1 ?
MITF inh: inactive; FBW7 activator: inactive; TEAD-YAP inh: 34; GPR151 ag: inactive

Results for O=C(Cn1c(=O)oc2cc(S(=O)(=O)N3CCCC3)ccc21)NCC1CCCO1 (stereo not given) ?
MITF inh: inactive; FBW7 activator: inactive; TEAD-YAP inh: inactive; GPR151 ag: inactive

Results for CCOC(=O)C1CCCN(c2cc(Nc3cccc(OC)c3)c3c4c(onc24)-c2ccccc2C3=O)C1 (stereo not given) ?
MITF inh: 64; FBW7 activator: inactive; TEAD-YAP inh: inactive; GPR151 ag: inactive

Results for CC(Nc1ccccc1)C(=O)N1CCc2ccccc21 (stereo not given) ?
MITF inh: inactive; FBW7 activator: inactive; TEAD-YAP inh: inactive; GPR151 ag: inactive

Results for O=C(Nc1cc(F)cc(F)c1)c1ccc(N2C(=O)c3ccccc3C2=O)cc1 ?
MITF inh: inactive; FBW7 activator: inactive; TEAD-YAP inh: inactive; GPR151 ag: inactive

How did Clc1ccc(Cc2ccncc2)cc1 do in these assays?
MITF inh: inactive; FBW7 activator: inactive; TEAD-YAP inh: inactive; GPR151 ag: inactive

What do the screens show for `COc1ccc(C(c2nnnn2C(C)C)N2CCN(c3nc4ccccc4s3)CC2)cc1` (stereo not given)?
MITF inh: inactive; FBW7 activator: inactive; TEAD-YAP inh: inactive; GPR151 ag: inactive

Results for CC(=O)c1ccc(NC(=O)CSc2nnc(C3CC3)n2C)cc1 ?
MITF inh: inactive; FBW7 activator: inactive; TEAD-YAP inh: inactive; GPR151 ag: inactive

What do the screens show for `CC1CCCCN1c1nc2c(c(=O)[nH]1)CCN(CC1CCOC1)C2` (stereo not given)?
MITF inh: inactive; FBW7 activator: inactive; TEAD-YAP inh: inactive; GPR151 ag: inactive

How did Nc1c(C(=O)NC2CC2)sc2nc(-c3ccc4c(c3)OCO4)ccc12 do in these assays?
MITF inh: inactive; FBW7 activator: inactive; TEAD-YAP inh: 42; GPR151 ag: inactive

Results for CCOC(=O)CSc1nc2cc3c(cc2c(=O)n1CCC(=O)N1CCN(c2ccccc2)CC1)OCO3 ?
MITF inh: inactive; FBW7 activator: inactive; TEAD-YAP inh: inactive; GPR151 ag: inactive

What do the screens show for `O=C(Nc1nc2ccc(C(=O)N3CCOCC3)cc2s1)c1cccs1`?
MITF inh: inactive; FBW7 activator: inactive; TEAD-YAP inh: 42; GPR151 ag: inactive

What do the screens show for `CN(CC(=O)NCc1ccccn1)S(=O)(=O)c1ccc(F)cc1`?
MITF inh: inactive; FBW7 activator: inactive; TEAD-YAP inh: inactive; GPR151 ag: inactive

What do the screens show for `CN1CCN(CC(=O)N2c3ccccc3Sc3ccccc32)CC1`?
MITF inh: inactive; FBW7 activator: inactive; TEAD-YAP inh: inactive; GPR151 ag: inactive

How did CC1(c2ccccc2)CC(C)(C)N2C(=O)/C(=C3\SC(=O)NC3=O)c3cccc1c32 (stereo not given) do in these assays?
MITF inh: inactive; FBW7 activator: inactive; TEAD-YAP inh: 50; GPR151 ag: inactive

How did Cn1ncc(-c2ccnc(Nc3ccc(N4CCOCC4)cc3)c2)c1N do in these assays?
MITF inh: inactive; FBW7 activator: inactive; TEAD-YAP inh: 35; GPR151 ag: inactive

How did Oc1ccc(CN2CCN(Cc3ccccc3)CC2)c2cccnc12 do in these assays?
MITF inh: 94.8; FBW7 activator: inactive; TEAD-YAP inh: inactive; GPR151 ag: inactive

What do the screens show for `Cc1cccc(CCNc2nncc(-c3cccc(Cl)c3)n2)n1`?
MITF inh: inactive; FBW7 activator: inactive; TEAD-YAP inh: inactive; GPR151 ag: inactive

What do the screens show for `Cc1ccc(Cc2c(C)nc3c(C(=O)NCc4cccnc4)cnn3c2C)cc1`?
MITF inh: inactive; FBW7 activator: inactive; TEAD-YAP inh: 49; GPR151 ag: inactive

Results for CCCNc1nc(Nc2cccnc2)nc2c1ncn2-c1ccsc1 ?
MITF inh: inactive; FBW7 activator: inactive; TEAD-YAP inh: 61; GPR151 ag: inactive

What do the screens show for `Cc1cc(=O)nc2c3ccccc3n(C(C)C(=O)NC3CCCc4ccccc43)n12` (stereo not given)?
MITF inh: inactive; FBW7 activator: inactive; TEAD-YAP inh: inactive; GPR151 ag: inactive

Results for Cc1csc(=O)n1CC(=O)NC1CCCCCC1 ?
MITF inh: inactive; FBW7 activator: inactive; TEAD-YAP inh: inactive; GPR151 ag: inactive

How did O=C(Nc1cc([N+](=O)[O-])ccc1F)c1ccccc1 do in these assays?
MITF inh: inactive; FBW7 activator: inactive; TEAD-YAP inh: inactive; GPR151 ag: inactive

How did O=C(N/N=C/c1ccc(O)c(O)c1)N/N=C/c1ccc(O)c(O)c1 do in these assays?
MITF inh: 95; FBW7 activator: inactive; TEAD-YAP inh: inactive; GPR151 ag: inactive

Results for COC(=O)c1ccc(NC(=O)c2cccc3c2SCCC3=O)cc1 ?
MITF inh: inactive; FBW7 activator: inactive; TEAD-YAP inh: inactive; GPR151 ag: inactive

What do the screens show for `Nc1ccc(-c2cnc3c(Nc4ccc5[nH]ccc5c4)nccn23)cc1`?
MITF inh: inactive; FBW7 activator: inactive; TEAD-YAP inh: 69; GPR151 ag: inactive

Results for Cn1nccc1-c1ccc2cnc(Nc3ccc(-n4cnc(N5CCOCC5)n4)cc3)nc2c1 ?
MITF inh: inactive; FBW7 activator: inactive; TEAD-YAP inh: inactive; GPR151 ag: inactive

Source: PubChem BioAssay
